Experimental data from PubChem BioAssay (NCI).
Compounds without any hit were thinned out: in the full panel of roughly 83,000, 20% have a hit.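 For each line, cells grew in 96-well plates with the test compound present at a single concentration for 48 hours.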 Values without a mark were called inactive. Active and inactive are the calls of the source. How the source made its calls: active means growth percent below 10; inactive means the rest.

What was measured:
Experiment in all cases: NCI-60 one-dose screen, 48 h (100 = growth as untreated, 0 = no growth, -100 = all killed)
Conditions in all cases: 10 µM
DU-145 prostate = system: DU-145 prostate
K-562 leukemia = system: K-562 leukemia
MALME-3M melanoma = system: MALME-3M melanoma
RXF 393 renal = system: RXF 393 renal
SF-268 CNS = system: SF-268 CNS
SF-295 CNS = system: SF-295 CNS
SF-539 CNS = system: SF-539 CNS
UACC-257 melanoma = system: UACC-257 melanoma
M14 melanoma = system: M14 melanoma
HCT-15 colon = system: HCT-15 colon
HT29 colon = system: HT29 colon
SNB-75 CNS = system: SNB-75 CNS
SNB-19 CNS = system: SNB-19 CNS
U251 CNS = system: U251 CNS
PC-3 prostate = system: PC-3 prostate
SK-MEL-5 melanoma = system: SK-MEL-5 melanoma
UACC-62 melanoma = system: UACC-62 melanoma
LOX IMVI melanoma = system: LOX IMVI melanoma
SK-MEL-28 melanoma = system: SK-MEL-28 melanoma
MDA-MB-231 breast = system: MDA-MB-231 breast

Row | Structure (SMILES) | growth (DU-145 prostate) | growth (K-562 leukemia) | growth (MALME-3M melanoma) | growth (RXF 393 renal) | growth (SF-268 CNS) | growth (SF-295 CNS) | growth (SF-539 CNS) | growth (UACC-257 melanoma) | growth (M14 melanoma) | growth (HCT-15 colon) | growth (HT29 colon) | growth (SNB-75 CNS) | growth (SNB-19 CNS) | growth (U251 CNS) | growth (PC-3 prostate) | growth (SK-MEL-5 melanoma) | growth (UACC-62 melanoma) | growth (LOX IMVI melanoma) | growth (SK-MEL-28 melanoma) | growth (MDA-MB-231 breast)
1 | NC1=NC(c2ccccc2Cl)N=C(Nc2nn[nH]n2)N1 (configuration not stated) | 106% | 100% | 101% | 113% | 101% | 101% | 103% | 106% | 106% | 103% | 115% | 95.2% | 99.6% | 97.5% | 103% | 98% | 94.1% | 94.2% | 124% | –
2 | COc1ccc2nc(Cl)c(-c3cc(-c4ccccc4)nc(N)n3)cc2c1 | 33.3% | 0.267% (active) | 61% | -19.8% (active) | 58.8% | 30.4% | -45.6% (active) | 71.6% | 44.1% | -64.5% (active) | 7.7% (active) | -1.67% (active) | 7.38% (active) | -62.4% (active) | 33.6% | 66% | 28.4% | -86% (active) | 61.4% | –
3 | CCOC(=O)CNC(=O)CN(Cc1ccccc1)C(=O)[C@@]1(C)CCC[C@]2(C)[C@H]3CC4C(C(C)C)=C[C@]3(CC[C@H]21)[C@@H]1C(=O)CCC(=O)[C@H]41 | 92.6% | 25.3% | 83% | – | 64.7% | 54.4% | 77.2% | 70.2% | 72.2% | 17.6% | 41.1% | 86.2% | – | – | 35.3% | 68.6% | 38.9% | -75.1% (active) | – | 64.8%
4 | Cc1ccc(S(=O)(=O)c2nc(-c3ccccc3)oc2S(=O)(=O)CC(=O)N2CCCC2)cc1 | -98.5% (active) | – | -94.9% (active) | -93.8% (active) | -0.601% (active) | 70.3% | -100% (active) | -92.2% (active) | -48.3% (active) | -78.2% (active) | -81.7% (active) | 14.7% | 68.2% | -77.5% (active) | 4.7% (active) | 26.5% | -85.4% (active) | -91.3% (active) | -100% (active) | -94.8% (active)
5 | CCOC(=O)C1=C(N)N(c2ccc(Cl)cc2)C2=C(C(=O)CC(C)(C)C2)C1c1ccc(N2CCOCC2)cc1 (configuration not stated) | 99% | – | 93.9% | 98.6% | 89.7% | 89.3% | 100% | 106% | 103% | 92.5% | 104% | 109% | 91.2% | – | 92% | 80.3% | 82.8% | 115% | 105% | 87.3%
6 | CCN1CCN(c2ccc(NC(=O)Nc3ccc4c(c3F)CCN4c3ccnc(C(=O)NC)c3)cc2C(F)(F)F)CC1 | -91.2% (active) | – | -94.3% (active) | -93% (active) | -64.2% (active) | -74.1% (active) | -100% (active) | 99.3% | -92.6% (active) | -91.1% (active) | -79% (active) | -80.8% (active) | -84.3% (active) | -93.8% (active) | 23.4% | -100% (active) | – | -99.9% (active) | -83.6% (active) | -88.9% (active)
7 | COc1cc(Cn2c(C(F)(F)F)cc3c(Cl)ncnc32)ccn1 | -100% (active) | – | 71.2% | 32.9% | -11% (active) | 95% | 59.9% | 30.1% | -25.6% (active) | -48.3% (active) | 69.7% | -60.9% (active) | -8.63% (active) | 12.7% | 29.3% | -20.4% (active) | – | -100% (active) | 27.9% | 10.7%
8 | N[C@@H](CSSC[C@H](N)C(=O)Nc1ccc(OCC2CCCC2)cc1)C(=O)Nc1ccc(OCC2CCCC2)cc1 | -88.4% (active) | – | -63.7% (active) | -94.1% (active) | -73.1% (active) | -90.4% (active) | -99.7% (active) | -96.1% (active) | -74.5% (active) | -76.9% (active) | -93.3% (active) | -96.3% (active) | -95.6% (active) | -86.6% (active) | -87.3% (active) | -100% (active) | -99.7% (active) | -96.1% (active) | -99% (active) | -97.4% (active)
9 | Cc1ccc(NC(=O)c2ccc(-n3c(=O)[nH]c4ccccc4c3=O)cc2)cc1 | 102% | – | 84.8% | 54.3% | 84.4% | 91.9% | 38% | 122% | 101% | 88.7% | 104% | 50.5% | 68.4% | 91.9% | – | 90.9% | 82.4% | 85.1% | 102% | 64.6%
10 | NC(=Nc1ccc(OCCCCCCCCn2ccnn2)cc1)c1ccccc1 | 26.7% | – | 45.1% | – | 72.4% | 10.1% | – | 50.8% | 18.4% | 15.8% | – | 61.2% | 41.7% | 12.2% | 35.8% | – | 41.8% | 26.6% | 49.2% | 13.8%
11 | CCN(CC)CCOc1ccc(C(=C(C)c2ccccc2)c2ccc(OCCN(CC)CC)cc2)cc1 | 41.4% | – | -100% (active) | -74.5% (active) | 11.6% | -63.6% (active) | -98.1% (active) | -83.4% (active) | -53.5% (active) | -31.2% (active) | -57.6% (active) | 6.51% (active) | 9.06% (active) | – | 22.7% | -100% (active) | -86.5% (active) | -98.8% (active) | -96.5% (active) | -60.4% (active)
12 | C=C(C)[C@@H]1CC[C@]2(COP(=O)(OCC)OCC)CC[C@]3(C)[C@H](CC[C@@H]4[C@@](C)(CCCN)[C@H](C(=C)C)CC[C@]43C)[C@@H]12 | 38% | – | 15.7% | 6.32% (active) | 42% | 24.7% | 19% | 20.5% | 18.2% | 9.75% (active) | 5.73% (active) | 34.4% | 40.4% | 21% | 13.1% | -47.6% (active) | 35.3% | – | 31.7% | 21.9%
13 | CC(=C(c1ccc(OCCN2CCCCCC2)cc1)c1ccc(OCCN2CCCCCC2)cc1)c1ccc(Cl)cc1 | -96.1% (active) | – | -98.9% (active) | -99.4% (active) | -84.9% (active) | -80.6% (active) | -100% (active) | -96.3% (active) | -57.9% (active) | -76% (active) | -94.8% (active) | -97.2% (active) | -99.2% (active) | -100% (active) | – | -100% (active) | -98.3% (active) | -100% (active) | -98.5% (active) | -98.8% (active)
14 | CC1(C)CC[C@]2(C(=O)N3CCOCC3)CC[C@]3(C)C(=CC[C@@H]4[C@@]5(C)CC[C@H](NCO)C(C)(C)[C@@H]5CC[C@]43C)[C@H]2C1 | -89.4% (active) | – | -96.6% (active) | -95% (active) | -76.5% (active) | -87.2% (active) | -96.8% (active) | -93.9% (active) | -84.6% (active) | -83% (active) | -60.8% (active) | -93.2% (active) | -95.8% (active) | -88.7% (active) | -61.6% (active) | -97.6% (active) | – | -83.8% (active) | -98.9% (active) | -97.6% (active)
15 | O=C1CCC(N2Cc3c(C#CCCCNC(=O)c4ccc(NC(=O)[C@@H]5NC6(CCCCC6)[C@@]6(C(=O)Nc7cc(Cl)ccc76)[C@H]5c5cccc(Cl)c5F)cc4)cccc3C2=O)C(=O)N1 (some centres not stated) | 82.1% | – | 17.7% | 46.3% | 70.3% | 54.8% | 35.1% | 60.5% | 50.1% | 41.8% | 51.5% | 56.1% | – | 55.4% | 51.8% | 5.4% (active) | 17.3% | 27.5% | 62.2% | 52%
16 | CC(=O)NCC1=C(C)C=C2C(=O)[C@](C)(O)C3(CC3)C(C)=C21 | -10.7% (active) | – | -96.3% (active) | -74.7% (active) | 18.3% | -14.5% (active) | -71.1% (active) | -62% (active) | -69.1% (active) | -20% (active) | -20.4% (active) | -74.5% (active) | -49.8% (active) | -13.2% (active) | 2.77% (active) | -84.7% (active) | – | -49.3% (active) | -93.3% (active) | -61.5% (active)
